Drawing on PubChem BioAssay (NCI), this text covers growth for 40 compounds.

About 83,000 compounds went through this panel and 20% of them were active in at least one assay; those are over-represented in the sample as a whole.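 Results are percent growth after 48 hours of single-concentration exposure. 100 means growth as in untreated cells, lower positive values show inhibition; negative values down to -100 show cell death.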 Unmarked numbers belong to inactive results. Activity calls are given as the source filed them.

The experiment deals with SK-MEL-5 melanoma. Briefly: NCI-60 one-dose screen, 48 h (100 = growth as untreated, 0 = no growth, -100 = all killed). Particulars: 10 µM. The method, then: Growth inhibition of the SK-MEL-5 human tumor cell line is measured as a screen for anti-cancer activity. Cells are grown in 96 well plates and exposed to the test compound for 48 hours. Compounds are tested at a single concentration, which is 10^-5 M for most compounds. The reported endpoint is percent growth (GI% or GIPRCNT), where numbers from 0 - 100% represent growth inhibition, and numbers from -100% - 0 represent cell death. For example, a value of 40 represents 60% growth inhibition. A value of 0 means no net growth occurred over the course of the experiment. A value of -40 indicates 40% of cells at the beginning of the experiment died by the end of the experiment. A value of -100 means all cells are dead at the end of the experiment.
NCI-60 Human Tumor Cell Lines Screen was performed using the standard one-dose NCI protocol, which is described in more detail at https://dtp.cancer.gov/discovery_development/nci-60/default.htm.
Compounds with GIPRCNT values below 10 were considered active. Activity score was based on GIPRCNT using the following formula: […]
Score is 0 for GIPRCNT values of 100 or above, 50 for GIPRCNT values of 0, and 100 for GIPRCNT values of -100.
Consider `C#C[C@]1(O)CC[C@H]2[C@@H]3CC=C4c5sc(Nc6ccc(N(C)C)cc6)nc5CC[C@]4(C)[C@H]3CC[C@@]21C`, for which the growth is 0.6% (active).

In the case of `COc1cc(Nc2nc(O)c(/C=C3\C=Nc4ccccc43)s2)cc(OC)c1OC`, the growth is -34.7% (active).

For the compound `COc1ccc(NCc2cn(-c3ccc(C(=O)O)cc3)nc2-c2ccc(F)cc2)cc1C(F)(F)F`, the growth is 26.7%.

Turning to `Cn1cc(-c2nc(N)nnc2-c2c[nH]c3ccccc23)c2cc(Br)cnc21`, the growth was -81.3% (active).

With `CCOC(=O)c1ccc(NC(=O)CSC(CC(=O)c2sc(Nc3ccccn3)nc2C)c2ccccc2F)cc1` (stereo not given), the growth is 7.25% (active).

As to `O=C(c1ccccc1)c1ccc2nc(-c3ccccc3Br)[nH]c2c1`, the growth is -97.6% (active).

`O=C(Nc1ccc(OCc2ccc(F)cc2)cc1)Nc1ccc(Cl)c(C(F)(F)F)c1`: the growth was -81.4% (active).

With `O=C(Nc1ccc(Oc2ncnc3scc(Nc4n[nH]c(=S)s4)c23)cc1)C1(C(=O)Nc2cccc(C(F)(F)F)c2)CC1`, the growth is 95%.

Turning to `CC1(C)CC[C@]2(C(=O)O)CC[C@]3(C)C(=CCC4[C@@]5(C)C[C@@H](O)[C@@H]6OC(c7cccc(F)c7)OC[C@@]6(C)C5CC[C@]43C)C2C1` (stereo not given in full), the growth is 45.9%.

For the compound `O=C(Nc1ccc(OCC(=O)c2ccc(Cl)cc2)cc1)Nc1ccc(Cl)c(C(F)(F)F)c1`, the growth is 53.8%.

On to `Cc1ccc(-c2nc(C#N)c(S(=O)(=O)N3CCN(S(C)(=O)=O)CC3)o2)cc1`, for which the growth was 55.2%.

Consider `COC(=O)CNC(=O)COc1c(OC)c(OC)cc2oc(-c3cccc(C(=O)Nc4ccc(Cl)cc4)c3)cc(=O)c12`, for which the growth was 4.43% (active).

On to `COc1ccc(Cc2nn(CC(=O)N/N=C/c3ccc([N+](=O)[O-])cc3)c(=O)c3c(C)noc23)cc1`, for which the growth is 92.8%.

In the case of `Cn1cc(-c2cc3nc(-c4c[nH]c5ccccc45)cc(N)n3n2)c2cc(Cl)ccc21`, the growth was -99% (active).

For `O=C(c1ccc(Cl)cc1)C(c1c[nH]c2ccccc12)c1c[nH]c2ccccc12`, the growth is -58.3% (active).

Regarding `Fc1ccc(/C=C/c2nc3ccccc3n3c(-c4ccc(Cl)cc4)nnc23)cc1`, the growth was 76.5%.

On to `COc1ccc(OC)c(-n2cc(C#N)c(N)c2C(=O)c2ccc(Cl)cc2Cl)c1`, for which the growth was 54.2%.

For the compound `COc1ccc(Cn2cc(C#N)c(N)c2C(C)=O)c(OC)c1`, the growth is 99.1%.

In the case of `Cn1cc(-c2nnc(N)nc2-c2c[nH]c3ccccc23)c2cc(Br)cnc21`, the growth was -72.8% (active).

Turning to `O=C1S/C(=C\c2ccc([N+](=O)[O-])cc2)C(=O)N1CCN1CCCCC1`, the growth is 101%.

In the case of `Cn1cc(/C=C(/SS/C(=C/c2cn(C)c3cccc(C(=O)O)c23)C(=O)O)C(=O)O)c2c(C(=O)O)cccc21`, the growth is 100%.

As for `COc1ccc(C(=O)COc2ccc(NC(=O)Nc3ccc(Cl)c(C(F)(F)F)c3)cc2)cc1`, the growth is -67.3% (active).

With `Cc1cc(N=C2NC(=O)S/C2=C\c2ccc(F)cc2)n[nH]1`, the growth is 16.5%.

Regarding `COc1ccccc1-n1cc(C#N)c(N)c1C(=O)c1ccc(Cl)cc1Cl`, the growth was 17.3%.

In the case of `CC(C)(C)c1cc(/C=C2\S/C(=N/c3ncn[nH]3)NC2=O)cc(C(C)(C)C)c1O`, the growth was -25.2% (active).

Turning to `O=C(CN1CCN(c2ncnc3c2cnn3-c2ccccc2)CC1)Nc1ccc(Cl)cc1`, the growth was 0.35% (active).

Consider `O=C(CSc1nc2ccccc2c(=O)n1-c1ccc(Cl)cc1)Nc1ccc(-c2nc3ccc([N+](=O)[O-])cc3[nH]2)cc1`, for which the growth was 65.3%.

In the case of `COc1ccc(Cc2nn(CC(=O)N/N=C/c3ccc(Br)cc3)c(=O)c3c(C)noc23)cc1`, the growth is 85.7%.

Consider `Cc1ccc(S(=O)(=O)N2CCN(S(=O)(=O)c3oc(-c4ccccc4)nc3C#N)CC2)cc1`, for which the growth was 63.7%.

In the case of `COc1cc2oc(-c3cccc(C(=O)Nc4ccc(Cl)cc4)c3)cc(=O)c2c(OCCNC(=O)[C@@H](N)CO)c1OC`, the growth is -81.9% (active).

With `Cc1ccc2sc3c(c2c1)Oc1nc[nH]c(=O)c1C3c1cccc(F)c1` (stereo not given), the growth is 96.4%.

Consider `Cc1cc(N=C2NC(=O)/C(=C/c3cc(C(C)(C)C)c(O)c(C(C)(C)C)c3)S2)n[nH]1`, for which the growth is -72.8% (active).

For the compound `C#C[C@]1(O)CC[C@H]2[C@@H]3CC=C4c5sc(Nc6cc(C)cc(C)n6)nc5CC[C@]4(C)[C@H]3CC[C@@]21C`, the growth is -99.7% (active).

For `CC1(C)CC(=O)C2=C(C1)N(Cc1ccc(C(=O)O)cc1)C1=C(C(=O)CC(C)(C)C1)C2c1ccc(Cl)cc1`, the growth is 99.9%.

In the case of `COc1ccc(-n2c(SCC(=O)NNS(=O)(=O)c3ccccc3)nc3ccc(Cl)cc3c2=O)cc1`, the growth is 98.9%.

For `CCn1c(SCC(=O)Nc2ccc(-c3nc4ccccc4[nH]3)cc2)nc2ccccc2c1=O`, the growth is -51.2% (active).

Consider `O=C(CC(=O)Nc1ccc(Oc2ncnc3scc(Nc4n[nH]c(=S)s4)c23)cc1)Nc1ccc(Br)cc1`, for which the growth is 98%.

Take `COc1cc(C2CC(c3ccccc3)=Nc3c(N)nc(N)nc3N2)ccc1Oc1nc(NCCO)nc(N2CCOCC2)n1` (stereo not given): the growth was 98.7%.

In the case of `COc1ccc(C(=O)COc2ccc(NC(=O)Nc3ccccc3)cc2)cc1`, the growth was 94.3%.

Turning to `COc1cc(-c2nc3ccc(C)cc3[nH]2)ccc1OCc1nnc(-c2ccccc2Br)o1`, the growth is 41.1%.
